Measurements reported in the supplement of paper PMC3334620.
Over roughly 33,000 sequences, “E-score (-0.5 to 0.5)” has its median near -0.017; the highest 2% begin near 0.3. The full list was thinned out, with the highest values kept by preference.

biological target: T1, Sut1 (UniProt P53032); test: PBM E-score (8-mer binding enrichment) (E-score (-0.5 to 0.5)); higher = stronger / more preferred TF binding; conditions: protein concentration: 200 nM; construct: GST-full length
T1 sequence: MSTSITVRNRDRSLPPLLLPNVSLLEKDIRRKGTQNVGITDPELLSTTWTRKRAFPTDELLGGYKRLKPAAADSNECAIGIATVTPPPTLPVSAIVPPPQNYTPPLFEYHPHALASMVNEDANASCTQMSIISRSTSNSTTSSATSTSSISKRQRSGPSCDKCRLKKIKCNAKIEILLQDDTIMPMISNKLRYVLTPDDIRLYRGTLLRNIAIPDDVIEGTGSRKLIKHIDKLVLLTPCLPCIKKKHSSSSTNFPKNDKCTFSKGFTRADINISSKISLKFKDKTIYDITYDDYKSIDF
Method: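 Universal 'all 10-mer' protein binding microarrays (Agilent AMADID 015681) probed with GST-tagged S. cerevisiae TFs (full-length or DBD) made by in vitro transcription/translation (PURExpress), about 100-200 nM. Bound TF was detected with fluorescent anti-GST. Each ungapped 8-mer (which stands for itself and its reverse complement) is scored by the PBM enrichment score (E-score), a modified Wilcoxon-Mann-Whitney statistic from -0.5 to +0.5, computed with the Universal PBM Analysis Suite. Scale: above 0.35 generally sequence-specific binding.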

Row | Sequence | PBM E-score
1 | TAAAACAA | 0.207
2 | AGACTTCA | -0.0862
3 | CCACCGGG | -0.0405
4 | ACTGAGAC | 0.00875
5 | ACATCGCC | -0.112
6 | GGGACCTA | 0.0551
7 | CACTAAGG | -0.146
8 | GATGTATA | 0.0593
9 | GATCCGAA | 0.26
10 | CTTGAAAA | 0.0874
11 | CAACCGGG | -0.129
12 | AGACTTTA | -0.111
13 | AGCCACCT | -0.248
14 | ATTATTTA | 0.347
15 | ACCGGAGT | 0.492
16 | AACAATAT | 0.331
17 | TTATTAAA | 0.273
18 | CAATCAGG | -0.167
19 | CATCGGAA | 0.269
20 | GTTATTTA | 0.257
21 | CCTCCCTA | -0.367
22 | AATGTCCA | 0.0363
23 | GTCGGACA | 0.271
24 | CCGGAGTC | 0.484
25 | GTTGCGCA | -0.226

Row | Sequence | PBM E-score
26 | ACAGTCCC | -0.2
27 | TACGGAAA | 0.278
28 | AAATTCCC | -0.245
29 | GGTCGAAA | -0.14
30 | CCGGAGAG | 0.253
31 | CGTCGGAC | 0.247
32 | ATAAACTC | 0.315
33 | AGTATAAC | 0.185
34 | CTAACTAC | 0.00799
35 | CATATATA | 0.299
36 | AATTATCC | 0.1
37 | ATTTTTAA | 0.249
38 | ATCCGTGC | 0.0778
39 | AGAGCGCG | -0.155
40 | GAATAGGC | -0.0173
41 | CTTATGTA | 0.16
42 | CGTCCTTA | -0.176
43 | AACAGAAT | 0.0169
44 | CAGTCGAG | -0.103
45 | ACTCCGCG | 0.476
46 | GCCTGTCC | -0.154
47 | CGCCGCGA | 0.0357
48 | CGAGTGAG | 0.0764
49 | ACCCCGAA | 0.332
50 | CACAGTAC | -0.0582

Row | Sequence | PBM E-score
51 | CAATGCTC | -0.0941
52 | CGGAGAAA | 0.391
53 | ATAAATAT | 0.341
54 | ATAAAGAT | 0.328
55 | AGCCGGTG | 0.00841
56 | ACCAACGC | 0.014
57 | ACCGAGAA | 0.229
58 | GCCCCGGA | 0.29
59 | CCCCAATC | -0.327
60 | AGAATGTC | -0.0101
61 | CTTAGCCC | -0.129
62 | TAAACTAA | 0.323
63 | CGCCGTTC | -0.157
64 | GATGAAGC | -0.0232
65 | ACCCCGGT | 0.191
66 | ACTGCAAG | -0.0394
67 | ATCCGATA | 0.215
68 | TGTCCGAA | 0.428
69 | CACCGTAA | 0.0107
70 | GTCTATCA | 0.101
71 | ACGGAAGA | 0.147
72 | ATAACGGA | 0.341
73 | AAATTTAA | 0.318
74 | CTAGCTAG | 0.132
75 | TCTTTTCA | 0.178

Row | Sequence | PBM E-score
76 | TTATCCAA | 0.3
77 | GTTTCGTA | 0.0481
78 | GCAGTAAC | -0.144
79 | AATCGGCC | -0.109
80 | AGGTCTTC | -0.256
81 | AATCAGAT | 0.0945
82 | ATTTATCC | 0.33
83 | GCGCAGCA | -0.232
84 | CATATTAA | 0.183
85 | CGTCCGTC | -0.154
86 | CACACCGG | 0.0539
87 | CCCGGACC | 0.339
88 | TCTAGCCA | -0.0636
89 | CCACAAAA | 0.0574
90 | TGGGAGAA | -0.07
91 | CGGCGTAG | -0.176
92 | CGAGTTAC | 0.0146
93 | AATCCGGC | -0.0834
94 | ATACGGAT | 0.0822
95 | ATCCGGAT | 0.257
96 | CCCTCAAA | -0.0431
97 | ACCCGGAC | 0.323
98 | GATAGTAC | -0.00235
99 | CATACTCC | 0.325
100 | ACCGGATA | 0.0607

Row | Sequence | PBM E-score
101 | CTTACTTA | 0.11
102 | GAAAGAAA | 0.294
103 | CTCTCAGA | -0.139
104 | CCATCGGA | 0.255
105 | CCCGGATC | 0.213
106 | TAATCGGA | 0.308
107 | ATCGGATA | 0.288
108 | CCTATCGC | -0.115
109 | CGACCGGA | 0.191
110 | CAGTTTTA | 0.0952
111 | CTAGCGCA | -0.174
112 | CTTCGGAA | 0.335
113 | GGATAGCC | 0.0369
114 | TCTTAGAA | 0.283
115 | GGGAGTGA | -0.0284
116 | AGTGAATA | 0.177
117 | AGAACTCC | 0.31
118 | AGAGTAGA | 0.163
119 | GAAGTTTA | 0.319
120 | AGCTTAAC | 0.0213
121 | TGATAAAA | 0.283
122 | AGAAAGCT | 0.126
123 | CCCCCGGA | 0.0624
124 | CTTTAAAC | 0.105
125 | ATTTAACC | 0.154

Row | Sequence | PBM E-score
126 | AGTATCGG | 0.176
127 | AGTATATC | 0.12
128 | GGCCGATA | -0.152
129 | GCTAAAGC | -0.0213
130 | GGAGTAAA | 0.333
131 | CGGCCACC | -0.0332
132 | AAATAAAT | 0.329
133 | AAACCGGT | -0.0411
134 | GCATACAA | 0.0888
135 | CTGCAAGA | -0.136
136 | ACCTCTAG | -0.0682
137 | TCACGGAA | 0.238
138 | CCCGGACG | -0.12
139 | CGGACTAG | 0.452
140 | GCCGGACA | 0.273
141 | GAACAGAC | 0.0707
142 | TACTCGCA | 0.0383
143 | ATAATATA | 0.301
144 | AACGGATA | 0.285
145 | CCCCGGAG | 0.454
146 | AATGTCCG | 0.447
147 | CGGAGATC | 0.445
148 | CACGTGCC | -0.186
149 | CCTTGCAG | -0.143
150 | CCCGTAGA | -0.245

Row | Sequence | PBM E-score
151 | TATGCTGA | 0.175
152 | AGCGGACA | 0.107
153 | AGGCTCCG | 0.357
154 | ACCACACA | 0.109
155 | ATATGCAG | -0.134
156 | AGGACATA | -0.0903
157 | ATCCGGTA | 0.135
158 | AGGGGGTA | -0.323
159 | GCTCCGCC | 0.0486
160 | CGACTCCC | -0.211
161 | ACCACTCA | -0.156
162 | ACTTCGGA | 0.397
163 | CCCTCCGG | 0.00905
164 | CGGAGCTA | 0.385
165 | CTGCCCAG | -0.222
166 | ACTCGGTG | -0.0621
167 | AATATAGC | 0.0924
168 | GGACTTAC | 0.352
169 | CCTCCGCA | -0.205
170 | GGAGGTGA | 0.0437
171 | ATAATTAG | 0.235
172 | CGCGAACG | -0.0292
